Most compounds without a hit are left out; they make up all but 21% or so of the library.
Giardia FBPA inh-1: Giardia lamblia aldolase inhibition. purified Giardia FBPA. Potency, µM (series often up to 59.6 µM), for the others: at the highest dose activity, negative = inhibition, most hits filed as inhibitors. 290,000 tested, 0.71% active. AID 2451; note: potency is the fitted concentration of half-maximal effect; % is set by controls: 0 for no effect and ±100 for the full control effect; nearly all actives have a fitted effect of over 55% in size
Target sequence (A8B2U2 whole entry, looked up): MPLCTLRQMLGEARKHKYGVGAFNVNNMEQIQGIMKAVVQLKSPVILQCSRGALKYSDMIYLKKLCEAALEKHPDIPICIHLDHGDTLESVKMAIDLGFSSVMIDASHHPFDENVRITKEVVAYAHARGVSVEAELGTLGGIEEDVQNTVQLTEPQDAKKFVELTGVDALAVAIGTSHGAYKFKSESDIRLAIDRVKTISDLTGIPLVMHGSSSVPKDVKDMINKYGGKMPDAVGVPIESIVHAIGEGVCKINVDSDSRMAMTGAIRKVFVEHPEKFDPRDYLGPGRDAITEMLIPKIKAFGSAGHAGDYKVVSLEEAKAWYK
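Giardia FBPA (40 nM reagent) was preincubated 10 min at RT with compound (up to 57.5 uM final), then substrate plus GAPDH/TPI/NAD/arsenate coupling system with diaphorase/resazurin was added; resorufin fluorescence (525/598 nm) was read after 20 min.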
Shiga inhibitor: Shiga toxin inhibition; Vero cells, Shiga toxin protein synthesis inhibition reporter; inhibition, % at 38.7 µM; 290,000 tested, 9.2% active; AID 2315; in the data active = inhibition mostly above about 28%, no sharp cut-off; inactive = mostly below about 43%; note: 0% is about no effect
Pf growth 96h: inhibits malaria parasite growth, 96 h; AID 504834; P. falciparum luciferase reporter growth, 96 h; Potency, µM (series often up to 28.7 µM), without a hit: at the highest dose activity change, negative = inhibition, usual class: inhibitors; 320,000 tested, 6.9% active; note: potency is the fitted concentration of half-maximal effect; % is set by controls: 0 for no effect and ±100 for the full control effect
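Parasite growth measured via integrated firefly luciferase reporter in P. falciparum. Infected erythrocytes at 2% hematocrit, 0.05% parasitemia final were treated 96 hours at 37 C under 5% CO2, and luminescence was read.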
Cycloheximide cs: counter-screen for Shiga toxin inhibitors: cycloheximide protein synthesis inhibition; cell reporter, cycloheximide protein synthesis inhibition counterscreen; max response, %; 300,000 tested, 12% active; AID 2314; in the data active = max response mostly above about 13%, no sharp cut-off; inactive = mostly below about 14%; note: read at 38.3 µM for the half of the compounds with a filed dose; 0% is about no effect
Pf growth 48h: inhibits P. falciparum growth in the first generation, 48 h. P. falciparum luciferase growth in erythrocytes, 48 h. Potency, µM (doses to about 28.7 µM), for the others: at the highest dose activity change, negative = inhibition, actives largely listed as inhibitors. 310,000 tested, 5.9% active. AID 504832; note: potency is the fitted concentration of half-maximal effect; % is set by controls: 0 for no effect and ±100 for the full control effect
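Compounds are pin-transferred into medium, infected erythrocytes (2% hematocrit, 0.1% parasitemia final) are added, and plates sit one parasite generation at 37 C in 5% CO2. Detection reagent is then added and luminescence measured.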
NS1 inh: blocks influenza NS1 protein function. AID 2326. 270,000 tested, 0.4% active. Potency, µM (doses to about 46.1 µM), inactives show at the top dose activity, positive = more growth; calls by dose curve; note: potency is the fitted concentration of half-maximal effect; actives are rising curves; nearly all actives have a fitted effect of over 50% in size
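Growth recovery, yeast-based: influenza A NS1 expressed in S. cerevisiae causes slow growth, and suppressors are detected by OD600. The parent strain without NS1 is used as positive control.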
Giardia growth: inhibitors of Giardia lamblia growth. AID 2785. Giardia lamblia trophozoite growth inhibition. 1,500 tested, 5% active. shares compounds with Giardia FBPA inh-1. Potency, µM (top dose mostly 57.5 µM), for inactives: at the highest dose activity change, negative = inhibition, most hits filed as inhibitors;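 note: potency is the fitted concentration of half-maximal effect; trophozoites exposed to compound for 48 h at 37 °C; % is set by controls: 0 for no effect and ±100 for the full control effect; nearly all actives have a fitted effect of over 70% in size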
Mammal cell tox: toxic to mammalian cells in Giardia aldolase counter-screen; shares compounds with Giardia FBPA inh-1; mammalian cell viability counter-screen, qHTS; Potency, µM (highest dose often 57.5 µM), without a hit: top-dose viability change, negative = toxicity, actives largely listed as inhibitors; 1,500 tested, 4% active; AID 2786;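 note: Chinese hamster ovary cells used as mammalian cytotoxicity surrogate; viability measured as cellular ATP by luminescence; potency is the fitted concentration of half-maximal effect; compound exposure lasted 48 h before reading; % is set by controls: 0 for no effect and ±100 for the full control effect; nearly all actives have a fitted effect of over 60% in size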
Giardia FBPA inh-2: confirmation of Giardia fructose-bisphosphate aldolase inhibitors. Potency, µM (highest dose often 57.5 µM), for inactives: top-dose activity change, negative = inhibition, hits mostly inhibitors. 1,500 tested, 5% active. shares compounds with Giardia FBPA inh-1. purified Giardia aldolase enzyme activity, qHTS. AID 2787; note: potency is the fitted concentration of half-maximal effect; % is set by controls: 0 for no effect and ±100 for the full control effect; nearly all actives have a fitted effect of over 45% in size
Rabbit aldolase: rabbit FBP aldolase inhibition by Giardia aldolase hits. shares compounds with Giardia FBPA inh-1. AID 2794. 1,500 tested, 4% active. Potency, µM (doses to about 57.5 µM), without a hit: top-dose activity, negative = inhibition, hits mostly inhibitors. Rabbit muscle FBPA enzyme inhibition, selectivity counter-screen; note: potency is the fitted concentration of half-maximal effect; % is set by controls: 0 for no effect and ±100 for the full control effect; nearly all actives have a fitted effect of over 60% in size
Target sequence (P00883 whole entry, looked up): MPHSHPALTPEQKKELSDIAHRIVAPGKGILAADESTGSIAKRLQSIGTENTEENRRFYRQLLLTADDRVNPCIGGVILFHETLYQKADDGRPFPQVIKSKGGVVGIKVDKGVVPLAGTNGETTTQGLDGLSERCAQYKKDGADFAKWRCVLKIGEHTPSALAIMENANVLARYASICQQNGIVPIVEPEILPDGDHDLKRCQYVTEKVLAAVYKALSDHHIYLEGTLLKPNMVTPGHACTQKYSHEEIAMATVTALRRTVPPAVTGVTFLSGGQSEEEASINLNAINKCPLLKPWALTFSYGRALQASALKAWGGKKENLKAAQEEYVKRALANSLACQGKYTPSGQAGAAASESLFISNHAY
GAPDH counter: GAPDH inhibition flagged for Giardia aldolase hits | 1,500 tested, 6% active | Potency, µM (titrated, usually from 57.5 µM), inactives show top-dose activity change, negative = inhibition, hits mostly inhibitors | GAPDH coupling enzyme counterscreen, biochemical, qHTS | shares compounds with Giardia FBPA inh-1; note: potency is the fitted concentration of half-maximal effect; % is set by controls: 0 for no effect and ±100 for the full control effect; nearly all actives have a fitted effect of over 55% in size
Active calls of the source: *; u = inconclusive; x = no result shown; [ ] = remark or other dose. Unless noted, calls come from the whole dose curve; as a rule, active = well fitted curve in the direction sought with a large enough effect; inconclusive = small, poorly fitted or top-dose-only effect, or another doubt; inactive = no such curve, though single readings can be large; an effect the other way counts as inactive or inconclusive.

SMILES	Giardia FBPA inh-1	Shiga inhibitor	Pf growth 96h	Cycloheximide cs	Pf growth 48h	NS1 inh	Giardia growth	Mammal cell tox	Giardia FBPA inh-2	Rabbit aldolase	GAPDH counter
CCCCn1c(/C=C/c2ccco2)nc2ccccc21	-25.0%	-2.6	u	4.6	39.5%	19.2%	x	x	x	x	x
COC(=O)c1ccc(/C=C2/SC(=S)N(CCC(=O)NCCCN3CCOCC3)C2=O)cc1	x	-3.8	u	2.4	0.0%	2.1%	x	x	x	x	x
Cc1ccc(-c2nc(C#N)c(N3CCC(C(N)=O)CC3)o2)cc1	-1.5%	13.2	u	-1.3	-23.4%	-6.0%	x	x	x	x	x
COC(=O)c1ccc(C(NC(=O)OCc2ccccc2)/C(=C/[C@@H](C)C(=O)N(C)Cc2cccnc2)c2cccnc2)cc1 (stereo partly specified)	1.1%	x	x	x	x	x	x	x	x	x	x
CCc1ccc(NC(=O)C(C)OC(=O)c2ccc(NS(=O)(=O)c3ccc(C)c([N+](=O)[O-])c3)cc2)cc1 (stereo unspecified)	11.3%	8.6	-12.7%	4.4	0.6%	-35.5%	x	x	x	x	x
O=C(c1cnc(-c2ccccc2)s1)c1ccc(Cl)cc1Cl	-1.4%	10.3	-21.6%	11.9	u	-19.8%	x	x	x	x	x
Cc1ccc(C(=O)c2no[n+]([O-])c2C(=O)c2ccc(C)cc2)cc1	15.8µM*	-2.5	1.9%	-2.2	0.0%	-65.1%	-5.4%	-2.1%	-6.6%	u	-27.1%
COc1ccc(C(=O)CSc2nnc(CNc3ccc(F)cc3)o2)cc1	-1.0%	8.5	-29.9%	-2.3	6.6%	x	x	x	x	x	x
COc1cc(O)c(/C=N/NC(=O)c2ccncc2)c(OC)c1[N+](=O)[O-]	21.2%	18.9	u	5.0	3.2%	x	x	x	x	x	x
Cc1cc(Cl)ccc1N=c1ssnc1Cl	15.8µM*	-14.3	3.6%	3.5	x	-166.4%	-21.0%	6.8%	-1.0%	-3.2%	21.4%
O=C(Nc1ccccc1)[C@@]12C[C@@H]1/C(=N/O)c1ccccc1O2	-9.9%	x	x	x	x	x	x	x	x	x	x
O=C(NC(=S)Nc1ccc(CN2CCOCC2)cc1)c1cccc(F)c1	11.2µM*	24.6	-3.1%	22.5*	-4.7%	-12.6%	-10.7%	6.6%	-4.4%	8.5%	6.6%
CC(C)OC(=O)CNc1n[nH]c(=S)[nH]c1=O	4.46µM*	-8.9	35.8%	0.7	-7.7%	-2.3%	40.7%	-5.3%	6.0%	3.6%	5.7%
CCOc1ccc(OCCOCCN2CCCC2)cc1	28.2µM*	-9.4	9.7%	-2.1	24.3%	15.2%	u	9.2%	8.7%	20.1%	0.5%
CCn1c(SCC(=O)Nc2ccccc2F)nnc1-c1ccoc1C	x	-0.1	u	-4.1	6.9%	-0.4%	x	x	x	x	x
Nc1c(C(=O)N/N=C/c2ccc([N+](=O)[O-])cc2)sc2nnc(-c3ccccc3)c(-c3ccccc3)c12	2.4%	1.8	9.0%	-4.0	-5.9%	4.2%	x	x	x	x	x
COc1ccccc1OCC(=O)NNC(=O)c1cnccn1	15.8µM*	-2.9	124.0%	1.7	u	5.6%	u	3.3%	-1.3%	-0.7%	7.1%
Cc1cc(Br)ccc1OCCOCCN1CCCC1	15.8µM*	13.6	u	-1.3	-15.0%	4.3%	1.9%[10.4 µM]	-2.8%	-6.8%	6.5%	-11.4%
CCC1(C)Cc2c(C#N)c(N)sc(=S)c2CO1 (stereo unspecified)	2.23µM*	-14.7	-23.0%	-5.4	u	u	6.3%[10.4 µM]	-5.6%	-17.0%	-6.3%	-13.3%
CC(O)(CS(=O)(=O)Cc1ccccc1)c1ccccc1Cl (stereo unspecified)	-7.9%	23.8	24.2%	6.0	12.2%	-1.8%	x	x	x	x	x
COCC(=O)N1CCC2(CC1)CCN(C(=O)NC(C)C)CC2	0.5%	x	x	x	x	x	x	x	x	x	x
CCN1CCN(CCOCCOc2ccccc2-c2ccccc2)CC1	17.7µM*	-10.2	u	-3.5	-29.0%	3.3%	10.7%[10.4 µM]	-9.2%	6.5%	-1.8%	1.7%
CCOC(=O)c1cc2c(=O)[nH]ccc2nc1C	-0.8%	5.8	0.7%	6.5	5.5%	13.3%	x	x	x	x	x
COCCN(C(=O)c1oc2ccccc2c1COC)c1c(N)n(CC(C)C)c(=O)[nH]c1=O	x	x	-9.7%	x	-0.8%	x	x	x	x	x	x
CO/N=C/C(C#N)c1ncc(C(F)(F)F)cc1Cl (stereo unspecified)	19.9µM*	-17.3	53.0%	17.8	31.7%	-16.2%	u	7.4%	1.3%	0.6%	-4.4%
SMILES	Giardia FBPA inh-1	Shiga inhibitor	Pf growth 96h	Cycloheximide cs	Pf growth 48h	NS1 inh	Giardia growth	Mammal cell tox	Giardia FBPA inh-2	Rabbit aldolase	GAPDH counter
N#Cc1c(N)sc(=S)c2c1CCCC2	17.7µM*	-14.0	2.4%	-4.3	-3.9%	2.7%	u	2.2%	-16.1%	-14.7%	-19.1%
Cc1ccccc1-n1nc(C)c2c(C(=O)NN)cc(-c3ccncc3)nc21	-3.0%	-9.4	u	3.3	-23.4%	2.4%	x	x	x	x	x
O=C/C(=C\Nc1ccc(C(=O)N2CCOCC2)cc1)c1nc2ccccc2o1	-23.9%	1.3	4.8%	-1.0	15.7%	x	x	x	x	x	x
CN1CCc2c1nc1ccccc1c2NC(=O)CN1CCCC1	17.8µM*	-3.8	-9.6%	0.4	26.1%	8.9%	-4.3%[10.4 µM]	-5.9%	10.3%	2.6%	7.0%
O=C1CCCCN1CCCC(=O)N1CCCC(Nc2ccccc2)C1 (stereo unspecified)	2.9%	-6.1	u	6.3	40.3%	-9.8%	x	x	x	x	x
O=C(N/N=C/c1cccs1)c1cccc2cc[nH]c12	-18.2%	15.3	0.0%	-2.0	u	16.1%	x	x	x	x	x
O=C(O)CCCNc1cc(N2CCN(C(=O)c3ccco3)CC2)c2noc3c2c1C(=O)c1ccccc1-3	3.55µM*	1.5	u	-7.2	u	21.5%	u	-18.0%	u	u	u
COc1ccc(OCC(=O)NNC(=O)c2ccccn2)cc1	15.8µM*	-17.8	47.7%	-3.6	u	-6.3%	7.7%[10.4 µM]	8.4%	-0.8%	-4.6%	-4.4%
CSc1cccc(NC(=S)N2CCC(N(C)C3CCCCC3)CC2)c1	12.6µM*	-2.3	u	-2.3	-6.5%	x	u	-7.6%	-5.3%	-1.8%	3.1%
OCC1OC(n2cnc3c(=S)nc[nH]c32)C(O)C1O (stereo unspecified)	4.46µM*	x	9.53µM*	x	u	x	u	6.31µM*	2.0%	2.3%	-6.4%
COc1ccc(OC(C)C(=O)NC(C)c2ccccc2)cc1 (stereo unspecified)	7.5%	19.0	u	-0.7	15.3%	-6.1%	x	x	x	x	x

From PubChem BioAssay
